The text below walks through data of PubChem BioAssay AID1851 (National Center for Advancing Translational Sciences (NCATS), 2009).

Hit rate of the full screen: of about 16,000 compounds, about 5,700 (36%) were called active. Not shown: some 24% with an inconclusive outcome. The list shows a part of the results. Values without a mark were called inactive. Calls follow the shape of the dose curve; as a rule, active = well fitted curve in the direction sought with a large enough effect; inconclusive = small, poorly fitted or top-dose-only effect, or effect the other way; inactive = no such curve, though single readings can be large or run the other way.
% is scaled to controls: 0 for no effect and ±100 for the full control effect.

Sequence of Cytochrome P450 1A2 (Homo sapiens) (P05177 whole entry, looked up): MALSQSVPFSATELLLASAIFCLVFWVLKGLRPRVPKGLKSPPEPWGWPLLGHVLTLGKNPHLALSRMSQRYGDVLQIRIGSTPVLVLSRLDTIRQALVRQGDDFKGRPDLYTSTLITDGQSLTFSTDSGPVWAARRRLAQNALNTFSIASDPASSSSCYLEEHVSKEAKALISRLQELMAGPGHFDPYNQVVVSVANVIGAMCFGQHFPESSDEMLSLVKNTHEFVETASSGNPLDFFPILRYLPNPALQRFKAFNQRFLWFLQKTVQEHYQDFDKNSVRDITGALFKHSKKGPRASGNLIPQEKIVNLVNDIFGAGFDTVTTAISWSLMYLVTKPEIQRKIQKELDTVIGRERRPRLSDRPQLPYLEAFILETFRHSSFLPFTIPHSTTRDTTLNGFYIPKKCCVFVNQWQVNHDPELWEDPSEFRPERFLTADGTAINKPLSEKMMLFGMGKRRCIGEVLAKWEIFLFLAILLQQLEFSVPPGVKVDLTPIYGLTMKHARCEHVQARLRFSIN

This test concerns the target Cytochrome P450 1A2 (Homo sapiens) (UniProt P05177). The test is described as follows: Cytochrome panel assay with activity outcomes. The settings on record: recombinant CYP, pro-luciferin dealkylation, luminescence, p450-cyp1a2; series mostly up to 57.1 µM; activity, negative = inhibition: at the top concentration.
On to `C=CCn1c(=O)c(C(=O)NCCN(CC)CC)c(O)c2ccccc21`, for which the AC50 is 1.41 µM (active).

`NC(=S)Nc1ccc(Oc2ccc(NC(N)=S)cc2)cc1`: the “activity, negative = inhibition” value is 4.24%.

Turning to `Cc1sc(NC(=O)/C=C/c2ccc(C(C)C)cc2)c(C#N)c1C`, the “activity, negative = inhibition” value was -4.52%.

Take `CCn1c(C)nc2cc(S(=O)(=O)C(F)F)ccc21`: the AC50 is 5.01 µM (active).

As for `O=C(O)CCC(=O)N1CCOc2ccc(Cl)cc21`, the “activity, negative = inhibition” value was -13.1%.

For `CO[C@H]1C[C@@H]2C[C@H](O)C[C@@H](CC(=O)O[C@@H](/C=C\CC(C)C)C[C@@H]3CC[C@H](C)[C@@H](C1)O3)O2`, the “activity, negative = inhibition” value was -2.91% [at 11.4 µM].

`Cc1ccc(NC(=S)Nc2nc(CC(=O)Nc3ccccc3)cs2)cc1`: the AC50 was 2.24 µM (active).

Turning to `Cc1ccc(S(=O)(=O)N2CCN(S(C)(=O)=O)C2)cc1`, the “activity, negative = inhibition” value was 14.9%.

For the compound `O=C(O)c1cc(=O)cc(C(=O)O)[nH]1`, the “activity, negative = inhibition” value was 2.72%.

Take `CSc1nnnc2ccccc12`: the AC50 was 3.16 µM (active).

As to `Clc1cccc2c1CN(C1=NCCN1)C2`, the AC50 was 0.398 µM (active).

`Cc1noc(C)c1-c1ccc2ncnc(N3CCN(C)CC3)c2c1`: the AC50 was 12.6 µM (active).

Regarding `COc1ccc(NC(=O)c2cc(S(=O)(=O)N3CCS(=O)(=O)CC3)ccc2Cl)cc1`, the “activity, negative = inhibition” value was 6.23%.

On to `COc1nc(C)nc(Cl)c1NC1=NCCN1`, for which the AC50 entry is “inactive”.

As for `COc1cc(N=C(N)N=C(N)N)c2ncccc2c1`, the AC50 is 0.398 µM (active).

Turning to `COC(=O)c1ccccc1NC(=O)c1ccc(Cn2cc(Cl)cn2)o1`, the AC50 was 1.58 µM (active).

For the compound `CC(=O)N1CCC[C@@]2(CCN(c3ncccn3)C2)C1`, the “activity, negative = inhibition” value is 6.47%.

As for `c1nc(NCCN2CCOCC2)c2cc(-c3ccc4c(c3)OCO4)ccc2n1`, the AC50 was 2.51 µM (active).

In the case of `O=C(NC(=S)Nc1cccc(Cl)c1N1CCCCC1)c1ccco1`, the AC50 was 12.6 µM (active).

Turning to `COc1ccc(/C=N/n2c(C)nnc2C)c(OC)c1`, the AC50 was 14.1 µM (active).

For the compound `CC(=O)OC[C@@H]1O[C@@H](O/N=C2/C[C@@H](O)[C@@H](O)[C@@H]3[C@H]4C(=O)N(c5ccc(F)cc5F)C(=O)[C@@H]4CC[C@H]23)[C@H](OC(C)=O)[C@H](OC(C)=O)[C@@H]1OC(C)=O`, the activity, negative = inhibition is -3.19% [at 11.4 µM].

Regarding `C#CCCCO/N=C1/C[C@@H](O)[C@@H](O)[C@@H]2[C@@H]3C(=O)N(C[C@@H]4CCCO4)C(=O)[C@H]3CC[C@@H]12`, the “activity, negative = inhibition” value is 1.69% [at 11.4 µM].

As to `CCOc1ccc(CCNC(=O)C2CC(=O)N(C3CCCC3)C2)cc1OCC` (stereo not drawn), the AC50 is 10 µM (active).

As to `CC(C)CN1CC[C@@]2(CCCN(C(=O)c3csnn3)C2)C1`, the “activity, negative = inhibition” value was -16.6%.

As to `O=C(Nc1cccc2nsnc12)c1ccc(-c2cccc(Cl)c2)o1`, the AC50 was 2 µM (active).

For the compound `O[C@@H](C1=C/C(=C\c2ccncc2)c2ccccc21)c1ccncc1`, the AC50 was 0.1 µM (active).

Take `N=C1/C(=C/c2cccs2)C(=O)N=C2SN=C(SCc3ccccc3)N12`: the AC50 was 15.8 µM (active).

With `CN1CCN(c2ncnc3ccc(-c4ccccc4Cl)cc23)CC1`, the AC50 was 1.58 µM (active).

Take `O=C(O)/C(=C/c1c(C(=O)O)[nH]c2cc(Cl)cc(Cl)c12)c1ccccc1`: the AC50 was 12.6 µM (active).

In the case of `COc1ccccc1CN1CCCC2(CCN(C(=O)c3ccco3)CC2)C1`, the “activity, negative = inhibition” value was -20.3%.

For the compound `CC[N+](C)(CC)CCC[n+]1c(-c2ccccc2)c2cc(N)ccc2c2ccc(N)cc21`, the AC50 is 12.6 µM (active).

Turning to `c1ccc(-c2nc(NCc3cccnc3)c3ccccc3n2)cc1`, the AC50 is 1.12 µM (active).

In the case of `CN(C)Cc1ccccc1-c1ccc2ncnc(NCc3ccccc3)c2c1`, the AC50 is 15.8 µM (active).

`CC1(C)CC(=O)C2=C(C1)N(c1ccc(F)cc1)C(N)=C(C#N)C2c1cccs1` (stereo not drawn): the “activity, negative = inhibition” value is 8.01%.

Turning to `CCN=C1NN=C(c2ccc(C)cc2)CS1`, the AC50 was 20 µM (active).

Take `COc1ccccc1CN(Cc1cc2cc3c(cc2[nH]c1=O)OCCO3)Cc1nnnn1Cc1ccco1`: the concentration at half-maximal activity (AC50) was 17.8 µM (active).

On to `O=C(Nc1ccccc1)c1ccccc1CC[N+](=O)[O-]`, for which the half-maximal activity concentration (AC50) is 15.8 µM (active).

Turning to `O=c1ccc(NS(=O)(=O)c2ccccc2)cn1Cc1ccc(Cl)c(Cl)c1`, the “activity, negative = inhibition” value is -26.6%.

Consider `C/C(Cl)=C\Cn1c(N2CCCC2)nc2c1c(=O)[nH]c(=O)n2C`, for which the concentration at half-maximal activity (AC50) is 14.1 µM (active).

As to `Oc1c(CN2CCOCC2)cc(-c2ccccc2)cc1CN1CCOCC1`, the “activity, negative = inhibition” value was -25.6%.

Consider `Cc1ccnc(NS(=O)(=O)c2ccc(N)cc2)n1`, for which the AC50 entry is “inactive”.

For the compound `COc1ccccc1S(=O)(=O)Nc1ccc(-c2nnc3n2CCCCC3)cc1`, the “activity, negative = inhibition” value was 0.614%.

Regarding `O=C(c1ccccc1)c1ccc(OCC(O)CN2CCN(Cc3ccccc3)CC2)cc1` (stereo not drawn), the “activity, negative = inhibition” value is -4.15%.

Take `Cn1c(SCC(=O)N/N=C/C=C\c2ccco2)nc2ccccc21`: the AC50 is 2 µM (active).

Turning to `NS(=O)(=O)c1ccc(N=C2C(=O)Nc3ccccc32)cc1`, the activity, negative = inhibition was -12.7% [at 2.29 µM].

As for `CSc1ccc(CNc2ccc(C)c(C)c2)cc1`, the AC50 was 0.891 µM (active).

Turning to `CN(C)C(=O)c1ccc(-c2nc(Nc3ccccc3)c3ccccc3n2)cc1`, the AC50 is 0.398 µM (active).

On to `COc1ccc2[nH]cc(CCNc3nc(-c4ccoc4)nc4ccccc34)c2c1`, for which the AC50 was 0.398 µM (active).

What is called AC50 is the concentration giving half of the maximal activity seen.
